This note sets out measurements from PubChem BioAssay (NCATS).

Test [1] is described as follows: BET inhibitor-based combinations targeting novel dependencies in MECOM-rearranged (r) AML: SET-2 cell line (AID 2202231).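 For viability: plate controls were DMSO treated cells for no effect and wells without cells for full effect.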 Note: nearly all actives have a fitted effect of over 35% in size. Particulars: SET-2 AML cells viability, CellTiter-Glo luminescence, 48 h; viability: hits give low values, concentration not given here. A digest of the protocol:
(§1)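 500 cells/well; 11-pt dose curve; 48 h, standard incubator; CellTiter-Glo luminescence after 15 min RT; DMSO/empty-well normalization; AUC plus Z-AUC (mean-centered within each line).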
Background: ATP-based viability assays read luminescence as a measure of living cells.

The nature of test [2]: BET inhibitor-based combinations targeting novel dependencies in MECOM-rearranged (r) AML: OCI-AML3 cell line (AID 2202232). Note: nearly all actives have a fitted effect of over 35% in size. Particulars: CellTiter-Glo luminescence, 48 h; Potency: OCI-AML3 viability; series mostly up to 46 µM. A digest of the protocol:
as §1

Test [3] is described as follows: BET inhibitor-based combinations targeting novel dependencies in MECOM-rearranged (r) AML: UCSD-AML1 cell line (AID 2202235). Note: nearly all actives have a fitted effect of over 40% in size. Particulars: UCSD-AML1 AML cells viability, CellTiter-Glo, 48 h; series mostly up to 46 µM. The essentials: (§2)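 Cells were plated at 500 per well and exposed to each drug across an 11-point dose range for 48 hr at standard incubator conditions. Viability was read by CellTiter-Glo luminescence, and activity was expressed as AUC and per-cell-line Z-transformed AUC.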

Test [4] in a line: BET inhibitor-based combinations targeting novel dependencies in MECOM-rearranged (r) AML: AML-191 cell line (AID 2202236; note: nearly all actives have a fitted effect of over 35% in size). Particulars: AML-191 viability, CellTiter-Glo luminescence, 48 h; series mostly up to 46 µM. The essentials:
as §1

The nature of test [5]: BET inhibitor-based combinations targeting novel dependencies in MECOM-rearranged (r) AML: AML-194 cell line (AID 2202237; note: nearly all actives have a fitted effect of over 40% in size). Particulars: AML-194 (MECOM-r AML) viability, CellTiter-Glo, 48 h; series mostly up to 46 µM. A digest of the protocol: as §1
Test [6] can be described thus: BET inhibitor-based combinations targeting novel dependencies in MECOM-rearranged (r) AML: HNT-34 cell line (AID 2202234). Note: nearly all actives have a fitted effect of over 35% in size. Particulars: HNT-34 AML viability, CellTiter-Glo luminescence, 48 h; series mostly up to 46 µM. The essentials:
as §2

The viability is a per cent measure of how many cells are alive, often set against a control.

Results filed as inconclusive are left out. A number with no mark means an inactive call. The source made the active and inactive calls. Calls come from the whole dose curve; as a rule, active = well fitted curve in the direction sought with a large enough effect; inconclusive = small, poorly fitted or top-dose-only effect, or another doubt; inactive = no such curve, though single readings can be large; an effect the other way counts as inactive or inconclusive.
Potency is the fitted concentration of half-maximal effect.

For `Clc1ccc(CCC(Cn2ccnc2)Sc2c(Cl)cccc2Cl)cc1` (configuration not stated), in test [1], the viability was 81.3%. Moreover, the Potency result in test [2], in test [3], in test [4] and in test [5] was “inactive” throughout.

Regarding `COc1ncc(Nc2ncc(C(C)N3CCN(S(C)(=O)=O)CC3)cc2-c2nc(C)nc(N)n2)cc1F` (configuration not stated), the viability in test [1] is 73.4%. Further, in test [2], the Potency is 0.662 µM (active). In addition, the Potency entry in test [6] and in test [5] was “inactive” throughout.

For the compound `CCCC[C@@H](C=O)NC(=O)[C@H](CC(C)C)NC(=O)OCc1ccccc1`, the Potency is 18.6 µM (active) in test [1] and 13.2 µM (active) in test [2]. Further, the Potency entry in test [3] and in test [5] was “inactive” throughout.

For `CN(C)Cc1ccc(S(=O)(=O)n2ccc(/C=C/C(=O)NO)c2)cc1`, the Potency was 3.72 µM (active) in test [1]; 5.25 µM (active) in test [2]; 4.68 µM (active) in test [3]; 4.17 µM (active) in test [4]; 5.9 µM (active) in test [5].

Regarding `COc1cc(N2CCN(C)CC2)ccc1Nc1ncc2c(n1)N(C)c1ccccc1C(=O)N2C`, the Potency in test [1] was 16.6 µM (active); in test [2], 2.35 µM (active); in test [6] it was 16.6 µM (active); in test [4], 18.6 µM (active); in test [5], 20.9 µM (active).

As for `Cc1ncsc1-c1ccc([C@H](C)NC(=O)[C@@H]2C[C@@H](O)CN2C(=O)[C@@H](NC(=O)COCCCOCCNC(=O)C[C@@H]2N=C(c3ccc(Cl)cc3)c3c(sc(C)c3C)-n3c(C)nnc32)C(C)(C)C)cc1`, the Potency was 3.72 µM (active) in test [1]; 0.0093 µM (active) in test [2]; 0.0295 µM (active) in test [6]; 0.209 µM (active) in test [4]; 0.186 µM (active) in test [5].

For the compound `CC(C)(c1ccc(OCC(O)CO)cc1)c1ccc(OCC(O)CCl)cc1` (configuration not stated), the viability in test [1] was 60%. Further, the Potency result in test [2], in test [3], in test [4] and in test [5] was “inactive” in each case.

Regarding `CC(C)(C)NC(=O)c1cncn1C1CCN(c2ccc(-c3nnc(C(F)(F)F)o3)cn2)CC1`, the Potency in test [1] is 16.6 µM (active); in test [2], 1.05 µM (active); in test [6], 4.68 µM (active); in test [4] it was 13.2 µM (active).
